{"source": "the supplement of paper PMC11006884", "note": "Of roughly 6,500 targets only a part is listed; those with a hit were picked by preference. About 2% of all pairs of compound and target were hits."}
{"compound": "COC(=O)C#Cc1ccccc1 [methyl 3-phenylpropiolate]", "experiment": "log2 ratio of iodoacetamide-alkyne labeling of the cysteine site, DMSO over compound (competition); higher = stronger covalent engagement of the cysteine by the compound, active = 1 or more", "settings": "500 µM; treatment time 1 h; system: HEK293T cell lysate", "outline": "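Electrophile (500 µM) or vehicle was added to HEK293T lysate (2 mg/mL) for 1 h at ambient temperature before iodoacetamide alkyne labelling (1 h) and click coupling to sCIP-TMT reagents. After pooling, overnight trypsin digestion at 37 °C, streptavidin enrichment and acid elution, peptides were measured by Orbitrap Eclipse LC-MS/MS with FAIMS and quantified in FragPipe. Each cysteine's log2 competition ratio compares mean control-channel with mean compound-channel reporter intensity, control over compound. Data came from duplicate channels across three replicates, excluding cysteines quantified in only one replicate.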"}
{"target": "CHAF1A C190 (UniProt Q13111)", "log2 ratio of iodoacetamide-alkyne labeling": "1.08 (active)"}
{"target": "UniProt Q05655_C127", "log2 ratio of iodoacetamide-alkyne labeling": "0.196 (inactive)"}
{"target": "UniProt P62854_C77", "log2 ratio of iodoacetamide-alkyne labeling": "0.434 (inactive)"}
{"target": "UniProt Q02040_C542", "log2 ratio of iodoacetamide-alkyne labeling": "0.763 (inactive)"}
{"target": "EEF1A2 C326 (UniProt Q05639)", "log2 ratio of iodoacetamide-alkyne labeling": "0.25 (inactive)"}
{"target": "BLM C704 (UniProt P54132)", "log2 ratio of iodoacetamide-alkyne labeling": "0.6 (inactive)"}
{"target": "EEA1 C1405 (UniProt Q15075)", "sequence (Q15075 whole entry, looked up)": "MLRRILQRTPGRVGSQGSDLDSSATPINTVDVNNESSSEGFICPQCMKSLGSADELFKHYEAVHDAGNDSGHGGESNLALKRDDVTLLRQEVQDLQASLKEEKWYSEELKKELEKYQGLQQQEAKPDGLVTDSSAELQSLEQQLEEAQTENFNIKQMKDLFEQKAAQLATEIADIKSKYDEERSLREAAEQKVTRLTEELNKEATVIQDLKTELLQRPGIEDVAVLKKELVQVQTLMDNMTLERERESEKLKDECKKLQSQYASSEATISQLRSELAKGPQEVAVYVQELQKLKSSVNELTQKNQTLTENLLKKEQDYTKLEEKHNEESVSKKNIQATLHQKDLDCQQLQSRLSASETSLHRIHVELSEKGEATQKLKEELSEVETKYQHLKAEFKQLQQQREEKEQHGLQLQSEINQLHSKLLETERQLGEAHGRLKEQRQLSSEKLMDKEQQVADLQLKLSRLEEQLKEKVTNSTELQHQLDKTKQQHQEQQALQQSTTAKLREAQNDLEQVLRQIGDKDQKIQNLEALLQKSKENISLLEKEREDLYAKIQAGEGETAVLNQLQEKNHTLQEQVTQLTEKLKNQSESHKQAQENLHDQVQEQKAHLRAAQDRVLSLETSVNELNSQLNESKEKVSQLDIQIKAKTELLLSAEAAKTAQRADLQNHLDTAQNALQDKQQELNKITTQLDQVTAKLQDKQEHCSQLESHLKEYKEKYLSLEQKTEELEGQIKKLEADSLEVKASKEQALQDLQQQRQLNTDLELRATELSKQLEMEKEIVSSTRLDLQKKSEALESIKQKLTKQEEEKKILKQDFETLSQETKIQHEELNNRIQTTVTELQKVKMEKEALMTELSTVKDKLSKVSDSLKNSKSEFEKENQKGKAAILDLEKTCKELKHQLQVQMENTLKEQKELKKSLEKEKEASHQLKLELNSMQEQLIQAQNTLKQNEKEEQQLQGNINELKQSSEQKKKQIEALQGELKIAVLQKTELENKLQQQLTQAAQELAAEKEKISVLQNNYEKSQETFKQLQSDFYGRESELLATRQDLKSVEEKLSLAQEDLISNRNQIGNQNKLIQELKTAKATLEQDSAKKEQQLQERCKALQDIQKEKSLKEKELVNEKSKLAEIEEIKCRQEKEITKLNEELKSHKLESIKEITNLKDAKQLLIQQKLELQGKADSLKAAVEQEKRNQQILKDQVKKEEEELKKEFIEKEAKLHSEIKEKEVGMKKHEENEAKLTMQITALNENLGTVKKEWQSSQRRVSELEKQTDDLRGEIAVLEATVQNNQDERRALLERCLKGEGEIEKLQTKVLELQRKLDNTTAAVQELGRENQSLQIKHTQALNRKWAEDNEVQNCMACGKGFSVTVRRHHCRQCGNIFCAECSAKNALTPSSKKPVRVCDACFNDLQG", "log2 ratio of iodoacetamide-alkyne labeling": "0.0817 (inactive)"}
{"target": "NUBP1 C25 (UniProt P53384)", "log2 ratio of iodoacetamide-alkyne labeling": "2.24 (active)"}
{"target": "UniProt P68431_C111", "log2 ratio of iodoacetamide-alkyne labeling": "0.142 (inactive)"}
{"target": "CMC4 C12 (UniProt P56277)", "sequence (P56277 whole entry)": "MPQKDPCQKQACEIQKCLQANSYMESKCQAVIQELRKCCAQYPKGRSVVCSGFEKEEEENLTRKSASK", "log2 ratio of iodoacetamide-alkyne labeling": "1.14 (active)"}
{"target": "SEC23B C767 (UniProt Q15437)", "log2 ratio of iodoacetamide-alkyne labeling": "0.00601 (inactive)"}
{"target": "TBCE C371 (UniProt Q15813)", "log2 ratio of iodoacetamide-alkyne labeling": "0.185 (inactive)"}
{"target": "RRP12 C799 (UniProt Q5JTH9)", "log2 ratio of iodoacetamide-alkyne labeling": "0.107 (inactive)"}
{"target": "PMPCA C466 (UniProt Q10713)", "sequence (Q10713 whole entry)": "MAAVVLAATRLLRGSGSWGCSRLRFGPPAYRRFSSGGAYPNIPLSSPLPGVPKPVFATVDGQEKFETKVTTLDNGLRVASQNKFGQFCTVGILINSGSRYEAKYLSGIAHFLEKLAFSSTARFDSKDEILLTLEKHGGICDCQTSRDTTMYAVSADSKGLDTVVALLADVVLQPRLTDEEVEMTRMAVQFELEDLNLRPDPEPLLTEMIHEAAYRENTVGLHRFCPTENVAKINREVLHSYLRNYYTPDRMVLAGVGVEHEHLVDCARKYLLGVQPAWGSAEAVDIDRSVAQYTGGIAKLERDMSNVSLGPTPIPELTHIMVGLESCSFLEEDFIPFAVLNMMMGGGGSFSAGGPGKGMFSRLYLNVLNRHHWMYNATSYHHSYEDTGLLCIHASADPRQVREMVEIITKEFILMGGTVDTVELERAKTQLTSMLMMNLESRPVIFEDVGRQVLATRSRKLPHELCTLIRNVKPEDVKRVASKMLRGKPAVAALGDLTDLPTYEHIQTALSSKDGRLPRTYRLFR", "log2 ratio of iodoacetamide-alkyne labeling": "0.00592 (inactive)"}
{"target": "NUP98 C1027 (UniProt P52948)", "sequence (P52948 whole entry, looked up)": "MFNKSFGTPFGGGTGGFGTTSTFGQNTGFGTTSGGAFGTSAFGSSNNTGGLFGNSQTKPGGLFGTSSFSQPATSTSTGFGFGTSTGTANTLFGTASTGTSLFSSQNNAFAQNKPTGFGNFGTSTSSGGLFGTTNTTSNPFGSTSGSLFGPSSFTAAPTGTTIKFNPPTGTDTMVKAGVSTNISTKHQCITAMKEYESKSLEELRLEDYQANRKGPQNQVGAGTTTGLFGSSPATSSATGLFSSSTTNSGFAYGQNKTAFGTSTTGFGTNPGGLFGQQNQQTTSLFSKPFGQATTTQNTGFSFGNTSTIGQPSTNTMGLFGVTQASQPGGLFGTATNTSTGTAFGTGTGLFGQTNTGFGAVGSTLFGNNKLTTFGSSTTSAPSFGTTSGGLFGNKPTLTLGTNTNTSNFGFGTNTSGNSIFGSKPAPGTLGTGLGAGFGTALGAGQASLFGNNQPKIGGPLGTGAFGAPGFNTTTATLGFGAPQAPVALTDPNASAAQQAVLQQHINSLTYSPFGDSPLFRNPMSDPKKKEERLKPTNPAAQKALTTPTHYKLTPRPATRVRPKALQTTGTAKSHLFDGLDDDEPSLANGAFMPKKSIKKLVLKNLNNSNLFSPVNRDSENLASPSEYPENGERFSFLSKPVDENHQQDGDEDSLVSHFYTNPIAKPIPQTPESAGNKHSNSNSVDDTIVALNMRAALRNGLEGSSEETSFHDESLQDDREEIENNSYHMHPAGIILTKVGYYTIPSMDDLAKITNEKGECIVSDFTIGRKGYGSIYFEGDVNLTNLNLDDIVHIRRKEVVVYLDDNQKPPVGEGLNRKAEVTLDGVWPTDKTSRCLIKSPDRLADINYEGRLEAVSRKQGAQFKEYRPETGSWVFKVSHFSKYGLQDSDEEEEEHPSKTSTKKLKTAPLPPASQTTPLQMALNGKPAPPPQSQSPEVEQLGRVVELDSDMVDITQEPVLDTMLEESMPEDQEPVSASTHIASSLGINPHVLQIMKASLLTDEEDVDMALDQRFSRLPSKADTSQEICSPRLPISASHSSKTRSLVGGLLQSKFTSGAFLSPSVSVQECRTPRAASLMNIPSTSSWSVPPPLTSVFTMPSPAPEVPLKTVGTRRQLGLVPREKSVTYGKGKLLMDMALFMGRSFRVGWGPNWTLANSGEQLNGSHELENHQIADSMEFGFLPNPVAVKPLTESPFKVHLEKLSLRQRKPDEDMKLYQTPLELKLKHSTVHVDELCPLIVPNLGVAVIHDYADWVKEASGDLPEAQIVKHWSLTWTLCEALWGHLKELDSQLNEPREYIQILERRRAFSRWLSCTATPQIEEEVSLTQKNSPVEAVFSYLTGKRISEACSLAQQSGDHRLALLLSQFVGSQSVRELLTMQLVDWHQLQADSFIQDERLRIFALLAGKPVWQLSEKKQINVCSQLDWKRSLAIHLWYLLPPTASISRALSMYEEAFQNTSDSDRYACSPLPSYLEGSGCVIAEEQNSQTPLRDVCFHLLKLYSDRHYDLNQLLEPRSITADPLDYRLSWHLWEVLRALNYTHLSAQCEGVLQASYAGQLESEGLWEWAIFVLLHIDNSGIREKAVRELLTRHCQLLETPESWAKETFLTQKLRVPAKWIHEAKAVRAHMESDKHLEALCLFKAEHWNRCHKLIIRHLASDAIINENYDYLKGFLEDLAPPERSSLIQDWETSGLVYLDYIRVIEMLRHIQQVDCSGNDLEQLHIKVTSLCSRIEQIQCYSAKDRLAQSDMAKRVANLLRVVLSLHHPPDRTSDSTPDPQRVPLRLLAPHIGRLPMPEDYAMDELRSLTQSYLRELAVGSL", "log2 ratio of iodoacetamide-alkyne labeling": "0.378 (inactive)"}
{"target": "UniProt Q13247_C121", "log2 ratio of iodoacetamide-alkyne labeling": "-0.0624 (inactive)"}
{"target": "DDX39B C198 (UniProt Q13838)", "log2 ratio of iodoacetamide-alkyne labeling": "-0.129 (inactive)"}
{"target": "UniProt P62753_C12", "log2 ratio of iodoacetamide-alkyne labeling": "0.196 (inactive)"}
{"target": "LAGE3 C23 (UniProt Q14657)", "sequence (Q14657 whole entry)": "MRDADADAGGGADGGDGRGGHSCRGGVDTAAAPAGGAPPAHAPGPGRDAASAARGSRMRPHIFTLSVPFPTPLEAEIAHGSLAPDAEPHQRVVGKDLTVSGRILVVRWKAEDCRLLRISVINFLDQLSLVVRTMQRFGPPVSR", "log2 ratio of iodoacetamide-alkyne labeling": "0.594 (inactive)"}
{"target": "SF3A1 C244 (UniProt Q15459)", "log2 ratio of iodoacetamide-alkyne labeling": "0.0803 (inactive)"}
{"target": "MDC1 C128 (UniProt Q14676)", "log2 ratio of iodoacetamide-alkyne labeling": "0.14 (inactive)"}
{"target": "UniProt P55769_C30", "log2 ratio of iodoacetamide-alkyne labeling": "-0.0266 (inactive)"}
{"target": "ZNF638 C1930 (UniProt Q14966)", "log2 ratio of iodoacetamide-alkyne labeling": "-0.212 (inactive)"}
{"target": "UniProt Q00341_C683", "log2 ratio of iodoacetamide-alkyne labeling": "-0.0455 (inactive)"}
{"target": "PPP2R5D C17 (UniProt Q14738)", "log2 ratio of iodoacetamide-alkyne labeling": "0.818 (inactive)"}
{"target": "CNBP C171 (UniProt P62633)", "sequence (P62633 whole entry, looked up)": "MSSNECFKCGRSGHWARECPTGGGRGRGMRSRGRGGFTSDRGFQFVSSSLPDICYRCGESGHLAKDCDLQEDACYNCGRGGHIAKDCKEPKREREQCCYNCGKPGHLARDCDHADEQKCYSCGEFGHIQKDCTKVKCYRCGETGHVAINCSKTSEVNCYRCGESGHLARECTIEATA", "log2 ratio of iodoacetamide-alkyne labeling": "-0.0616 (inactive)"}
{"target": "TTLL12 C612 (UniProt Q14166)", "log2 ratio of iodoacetamide-alkyne labeling": "0.0779 (inactive)"}
{"target": "EIF2B5 C335 (UniProt Q13144)", "log2 ratio of iodoacetamide-alkyne labeling": "0.267 (inactive)"}
{"target": "SART3 C472 (UniProt Q15020)", "log2 ratio of iodoacetamide-alkyne labeling": "0.326 (inactive)"}
{"target": "TSR1 C329 (UniProt Q2NL82)", "log2 ratio of iodoacetamide-alkyne labeling": "0.425 (inactive)"}
{"target": "UniProt P98164_C4047", "log2 ratio of iodoacetamide-alkyne labeling": "0.464 (inactive)"}
{"target": "MRPS11 C186 (UniProt P82912)", "log2 ratio of iodoacetamide-alkyne labeling": "0.527 (inactive)"}
{"target": "PIN1 C57 (UniProt Q13526)", "sequence (Q13526 whole entry, looked up)": "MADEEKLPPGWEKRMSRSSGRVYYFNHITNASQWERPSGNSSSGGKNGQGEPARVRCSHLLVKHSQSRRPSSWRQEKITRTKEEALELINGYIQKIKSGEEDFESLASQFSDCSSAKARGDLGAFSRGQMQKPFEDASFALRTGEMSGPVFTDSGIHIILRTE", "log2 ratio of iodoacetamide-alkyne labeling": "-0.187 (inactive)"}
{"target": "HNRNPUL2 C308 (UniProt Q1KMD3)", "sequence (Q1KMD3 whole entry, looked up)": "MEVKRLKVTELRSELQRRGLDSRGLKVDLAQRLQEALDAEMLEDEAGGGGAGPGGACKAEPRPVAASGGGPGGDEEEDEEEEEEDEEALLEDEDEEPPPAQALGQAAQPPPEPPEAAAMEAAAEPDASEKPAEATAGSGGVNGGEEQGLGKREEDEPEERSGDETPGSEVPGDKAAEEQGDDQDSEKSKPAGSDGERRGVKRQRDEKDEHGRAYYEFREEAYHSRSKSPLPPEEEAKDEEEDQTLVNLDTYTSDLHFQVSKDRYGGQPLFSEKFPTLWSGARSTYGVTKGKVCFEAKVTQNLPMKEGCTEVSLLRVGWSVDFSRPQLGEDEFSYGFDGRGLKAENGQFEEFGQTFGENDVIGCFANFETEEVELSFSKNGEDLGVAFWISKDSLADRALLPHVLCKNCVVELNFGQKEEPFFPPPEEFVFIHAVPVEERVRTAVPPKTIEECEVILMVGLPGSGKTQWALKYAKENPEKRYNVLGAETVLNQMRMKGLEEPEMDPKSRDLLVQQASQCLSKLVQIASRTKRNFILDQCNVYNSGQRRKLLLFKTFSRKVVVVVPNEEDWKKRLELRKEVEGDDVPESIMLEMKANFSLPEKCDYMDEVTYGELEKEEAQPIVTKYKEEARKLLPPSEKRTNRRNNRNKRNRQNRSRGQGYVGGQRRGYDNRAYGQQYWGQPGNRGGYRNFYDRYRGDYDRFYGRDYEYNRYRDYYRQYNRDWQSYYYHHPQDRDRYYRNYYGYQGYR", "log2 ratio of iodoacetamide-alkyne labeling": "0.826 (inactive)"}
{"target": "CLTC C870 (UniProt Q00610)", "log2 ratio of iodoacetamide-alkyne labeling": "0.621 (inactive)"}
